# Pf growth 48h = P. falciparum growth inhibition at 48 hours (one generation). P. falciparum luciferase growth in erythrocytes, 48 h. Potency, µM (series often up to 28.7 µM), inactives show at the top dose activity change, negative = inhibition, actives largely listed as inhibitors. 5.9% of 310,000 active. AID 504832; note: potency is the fitted concentration of half-maximal effect; % is set by controls: 0 for no effect and ±100 for the full control effect
#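 Read-out is firefly luciferase luminescence from an integrated reporter in P. falciparum, so falling signal marks reduced parasite growth. Infected erythrocytes were at 2% hematocrit and 0.1% parasitemia (final) in Albumax-supplemented RPMI 1640.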
# Shiga toxin inh = inhibitors of Shiga toxin in Vero cells | Vero cells, Shiga toxin protein synthesis inhibition reporter | inhibition, % at 38.7 µM | 9.2% of 290,000 active; in the data active = inhibition mostly above about 28%, no sharp cut-off; inactive = mostly below about 43%; note: 0% is about no effect
# HCMV antiviral = inhibitors of human cytomegalovirus. HFF cells, HCMV-luciferase reporter, 72 h; hits give low values. activity change, negative = inhibition, % at 57.5 µM. 4.5% of 410,000 active. AID 1259415; in the data active = activity change below about -60%; inconclusive = no clear call, values can overlap the other calls; inactive = above about -39%; note: % is set by controls: 0 for no effect and ±100 for the full control effect
#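 Inhibition of viral replication was scored as loss of reporter luminescence in HFFs infected with HCMV-luciferase (MOI 1 PFU/cell) for 72 h; compounds tested at 2 doses, normalized to buffer and Salinomycin controls.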
# Pf growth 96h = P. falciparum growth inhibition at 96 hour, primary screen for plastid delayed-death inhibitors; P. falciparum luciferase reporter growth, 96 h; Potency, µM (doses to about 28.7 µM), inactives show top-dose activity change, negative = inhibition, hits mostly inhibitors; 6.9% of 320,000 active; note: potency is the fitted concentration of half-maximal effect; % is set by controls: 0 for no effect and ±100 for the full control effect
#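 Parasite growth measured via integrated firefly luciferase reporter in P. falciparum. Infected erythrocytes at 2% hematocrit, 0.05% parasitemia final were treated 96 hours at 37 C under 5% CO2, and luminescence was read.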
# CHX counter = affects cycloheximide protein synthesis inhibition readout, counter-screen | 12% of 300,000 active | cell reporter, cycloheximide protein synthesis inhibition counterscreen | max response, %; in the data active = max response mostly above about 13%, no sharp cut-off; inactive = mostly below about 14%; note: read at 38.3 µM for the half of the compounds with a filed dose; 0% is about no effect
# * = called active by the depositor; ? = inconclusive; nt = no result shown; + = active, no number; ! = not confirmed by another sample; [ ] = dose if it differs, or a comment. This is a sample that favours compounds with a hit; in the whole collection about 20% have one here. Unless noted, calls come from the whole dose curve; as a rule, active = well fitted inhibition curve with a large enough effect; inconclusive = small, poorly fitted or top-dose-only effect, or another doubt; inactive = no such curve, though single readings can be large or run the other way.
SMILES,Pf growth 48h,Shiga toxin inh,HCMV antiviral,Pf growth 96h,CHX counter
CCC(C(=O)Nc1ccccc1OC)n1c(C(=O)OC)cc2sc(Cl)cc21 (stereo unspecified),nt,nt,15,nt,nt
CSc1ccc(CN2CCN(C3CCCC3)C(CCO)C2)cc1 (stereo unspecified),56%,-5,1,169%,1
Cc1cccc(C)c1NC(=O)COc1ccc2c(C)c(Cc3ccccc3)c(=O)oc2c1C,-27%,-9,-2,20%,-2
CCCOC1CCCN(C(=O)c2cc(COc3ccc(-n4cncn4)cc3)on2)C1 (stereo unspecified),?,63*,-33,-17%,38*
Cc1cccc(OCCSc2nc3ccc(NC(=O)COc4ccccc4)cc3s2)c1,nt,nt,-18,nt,nt
CCNC(=O)c1c(NC(=O)c2nc(S(=O)(=O)CC)ncc2Cl)sc2c1CCCC2,nt,nt,-101*,nt,nt
CCCNc1ncnc2c1cnn2-c1ccc(OC)cc1,31%,-11,nt,-1%,-2
COc1cccc(C(=O)Nc2ccc3c(c2)OCO3)c1OC,162%,89*,68,137%,48*
O=C(CC(=O)N/N=C/c1ccc(C(=O)O)cc1)NCCc1ccccc1,-6%,-13,-97*,12%,-1
COc1ccc2c(c1)-c1nc(NC(=O)c3cccs3)sc1CC2,?,75*,58,15%,24*
COCC(C)NC(=O)CSc1nc(-c2ccccc2)c(-c2ccccc2)o1 (stereo unspecified),nt,-12,-67*,?,1
CSc1ccc2c(c1)C(N1CCN(C)CC1)Cc1ccccc1S2 (stereo unspecified),?,-4,-75*!,?,-4
COc1ccc(CC(N)C(=O)N[C@H]2[C@@H](O)[C@H](n3cnc4c(N(C)C)ncnc43)O[C@@H]2CO)cc1 (stereo partly specified),nt,-7,nt,nt,-7
O=C1c2ccccc2C(=O)N1CC1=NCCc2ccccc21,?,26,22,-20%,19
Cc1ccc(NC(=O)[C@H](NC(=O)[C@@H]2Cc3ccccc3CN2)c2ccccc2)cc1C,-7%,20,nt,?,17*
CN(Cc1nccs1)C(=O)c1ccc2nc(Cc3ccccc3F)oc2c1,10%,-13,97,?,-3
COc1ccc(C=C2CS(=O)(=O)CC(=Cc3ccc(OC)cc3)C2=O)cc1,nt,nt,-99*,nt,nt
C/C(CC(=O)Nc1ccc(N(C)C)cc1)=N\NC(=O)c1ccccc1O,?,nt,43,3%,16*
O=C(COc1ccc2ccccc2c1)Nc1nc2ccccc2[nH]1,24%,29,29,nt,-2
O=C1OC(c2cccs2)=N/C1=C/c1ccc(-c2cccc(C(=O)O)c2)o1,99%,27,47,30%,26*
Cc1cc(C)cc(NC(=O)c2sc3nc4n(c(=O)c3c2C)N=C(c2ccc(F)cc2)CS4)c1,nt,nt,3,nt,nt
Cc1ccc(C(=O)Nc2nc(-c3ccccn3)cs2)cc1S(=O)(=O)N1CCOCC1,1.7µM*,nt,-97*,0.47µM*,nt
Cc1cc2c(=O)n(C)c(SCC(=O)Nc3ccccc3C)nc2s1,?,nt,-25,9.3µM*,nt
O=C(CN1c2cccc3cccc(c23)S1(=O)=O)Nc1ccc(S(=O)(=O)N2CCOCC2)cc1,?,17,-9,13µM*,-1
CCC1=NN(C(=O)c2ccc(Cl)cc2)C(O)(c2ccccc2)C1 (stereo unspecified),?,17,4,3.3µM*,12
SMILES,Pf growth 48h,Shiga toxin inh,HCMV antiviral,Pf growth 96h,CHX counter
Cc1c(O)nc(SC2CC(=O)N(c3cc(Cl)cc(Cl)c3)C2=O)[nH]c1=O (stereo unspecified),nt,nt,39,nt,nt
COc1cc2c(cc1NC(=S)Nc1cccc(C(F)(F)F)c1)oc1ccccc12,?,26,-21,nt,2
O=C(CSc1nnc(-c2ccncc2)n1-c1ccccc1)N1CCN(c2ccc(Cl)cc2)CC1,nt,-2,16,?,-3
CCOC(=O)C(C)N1N=C(/C=C/c2ccc(C)cc2)CCC1=O (stereo unspecified),-21%,10,22,?,10
CCN=c1scc(C)n1/N=C/c1cc(Br)c(O)c(OC)c1,?,37,?,5.9µM*,14*
CC(=O)c1c(C)[nH]c(C(=O)Nc2cc(F)ccc2C)c1C,0%,-1,19,6%,10
COc1ccc2c(C)c(CCC(=O)NCCc3ccccc3)c(=O)oc2c1,nt,nt,-18,nt,nt
O=C(O)c1ccc(N2C(=O)Nc3ccccc3N2O)cc1,34%,-4,-10,7%,2
COc1ccc(Cl)cc1NC(=O)C(OC)c1ccccc1 (stereo unspecified),-29%,9,-12,8%,4
O=C(CS(=O)(=O)c1cccc2nsnc12)N1CCN(c2ccccc2F)CC1,nt,nt,21,nt,nt
CC1(C)CC(=O)C(N=Nc2cc(C(F)(F)F)ccc2Cl)=C(O)C1,7%,2,-62*,4%,1
COc1cc(Cn2c3ccc(NC(=O)NCCc4ccccc4)cc3c(=O)n2C)ccc1F,nt,nt,-68*,nt,nt
Cc1cc(C(=O)CN2C(=O)c3ccccc3S2(=O)=O)c(C)n1C(C)C,89%,nt,+,23%,nt
COC(=O)C1=CN(c2cccc(OCc3ccccc3)c2)C(N)=C(C#N)C1c1ccc(-c2ccccc2)cc1 (stereo unspecified),nt,nt,-20,nt,nt
COC(=O)[C@H](CCSC)NC(=O)Nc1ccc(OC)cc1OC,10%,13,15,nt,-1
CC(=Nc1ccccc1)C1=C(O)C(Cc2ccc(O)cc2)NC1=O (stereo unspecified),nt,nt,-69*,nt,nt
CCOC(=O)N1CCC(Nc2c(NCCN3CCN(Cc4ccccc4)CC3)c(=O)c2=O)CC1,-1%,-1,-5,0%,-3
Cc1ccc(Nc2nc(N)nc(CC#N)n2)cc1,13%,46*,70,nt,35*
CC1C(=O)C(C)C(c2ccc(Cl)cc2)NC1c1ccc(Cl)cc1 (stereo unspecified),nt,nt,-20,nt,nt
CCS(=O)(=O)Nc1cccc(C2=NN(S(=O)(=O)c3ccc(C)cc3)C(c3ccco3)C2)c1 (stereo unspecified),?,17,-30,?,4
CCOc1cc(N2CCOCC2)c(OCC)cc1NC(=O)c1ccc(C)cc1,?,-18,?,-25%,11
CN(C(=O)c1ccccc1[N+](=O)[O-])c1ccccc1C(=O)NCc1ccccc1,?,-3,9,-22%,-3
CCOC(=O)C1=C(C)NC2=C(C(=O)C(C(=O)OCC)C(c3cccc(OC)c3)C2)C1c1ccccn1 (stereo unspecified),8.3µM*,-12,-18,5.9µM*,-3
CCC(=O)Nc1cccc(-c2nnc(SCC(=O)c3ccccc3)n2C)c1,95%,81*,84,-23%,36*
O=C(NCCN1CCC(n2c(=O)[nH]c3ccccc32)CC1)c1cc(F)cc(F)c1,nt,nt,-27,nt,nt
COC(=O)c1ccc2c(c1)C(C)(C)C(/C=C/c1ccccc1O)=[N+]2C,?,-26,-104*,?,-13
COc1ccc(C(=O)NCC(=O)OCC(=O)c2c(C)[nH]c3ccccc23)cc1OC,nt,nt,27,nt,nt
O=C(Nc1ccccc1F)c1ccc(OCc2ccccc2)cc1,55%,86*,25,13%,49*
COC(=O)c1cc(NC(=O)c2oc(=O)c3ccccc3c2-c2ccccc2)cc(C(=O)OC)c1,nt,nt,22,nt,nt
